Screens deposited in PubChem by National Center for Advancing Translational Sciences (NCATS).
D1 agonist = agonists of human D1 dopamine receptor. HEK293 T-REx D1 cells, calcium flux, agonist mode. P21728. 360,000 compounds, 1% hits. activation, % at 2 µM; in the data active means activation above about 30%
Target sequence (P21728 whole entry, looked up): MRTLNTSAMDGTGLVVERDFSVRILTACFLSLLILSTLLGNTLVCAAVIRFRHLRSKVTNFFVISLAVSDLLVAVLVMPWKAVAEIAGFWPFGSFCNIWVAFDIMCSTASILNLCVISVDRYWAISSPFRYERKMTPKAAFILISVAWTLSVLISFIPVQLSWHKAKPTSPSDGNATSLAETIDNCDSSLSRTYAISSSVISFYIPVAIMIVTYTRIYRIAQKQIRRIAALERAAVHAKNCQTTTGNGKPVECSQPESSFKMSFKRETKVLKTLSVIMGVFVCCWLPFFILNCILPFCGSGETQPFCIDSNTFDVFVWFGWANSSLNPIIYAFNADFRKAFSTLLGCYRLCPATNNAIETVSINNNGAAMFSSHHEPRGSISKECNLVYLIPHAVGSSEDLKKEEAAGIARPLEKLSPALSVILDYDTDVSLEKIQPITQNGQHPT
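Inducible HEK293 T-REx D1 cells, force-coupled to calcium signalling, were plated at 4000 cells/well with tetracycline and held overnight at 30 C. After no-wash calcium dye loading, compound-evoked calcium rise over 180 s flagged agonists.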
TRHR enhancer-1 = allosteric enhancers of human TRH receptor | AID 493056 | TRHR cells, fluo-8 calcium fluorescence, EC20 TRH enhancement | enhancement, % at 2 µM | 360,000 compounds, 0.66% hits | P34981; in the data active means enhancement above about 30%
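TRHR-expressing cells loaded with fluo-8 calcium dye were read kinetically (ex 480/em 530) during compound addition, then stimulated with an EC20 of TRH (10 nM final). Enhancement of the Gq-mediated intracellular calcium response was scored.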
TRHR agonist-1 = TRH receptor (human) agonism; P34981; TRHR cells, calcium flux fluo-8, FDSS agonist mode; activation, % at 2 µM; 360,000 compounds, 0.18% hits; AID 493084; in the data active means activation above about 30%
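Read-out: compound-evoked intracellular calcium rise in TRHR cells, fluo-8 dye, kinetic FDSS fluorescence at 1 s/cycle following a 10-cycle baseline. Cells cultured overnight before dye loading (30 min–1.5 h, RT).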
D1 potentiator = enhances dopamine response at the human D1 receptor; P21728; HEK293 TREx D1 cells, calcium flux, dopamine EC20 potentiation; potentiation, % at 10 µM; 360,000 compounds, 0.036% hits; in the data active means potentiation above about 30%
D1 antagonist = human D1 dopamine receptor antagonism. P21728. HEK293 TREx D1 cells, calcium flux, dopamine EC80; active compounds read low. activity change, negative = inhibition, % at 10 µM. 360,000 compounds, 3.2% hits; in the data active means activity change below about -30%
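After overnight tetracycline induction at 30 C, force-coupled D1 HEK293 cells took up a no-wash calcium dye at room temperature. Compounds were added and monitored 180 s, and the response to EC80 dopamine was then recorded.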
TRHR enhancer-2 = human TRH receptor allosteric enhancement confirmation; shares compounds with TRHR enhancer-1; TRH receptor cell assay, enhancer confirmation qHTS; activity change, negative = inhibition, % at 46.1 µM; 970 tested, under 10 active; AID 493076;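 further: compound effect scored on response to added TRH at EC20 of 10 nM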
TRHR agonist-2 = confirmation of human TRH receptor agonists. shares compounds with TRHR enhancer-1. TRHR-expressing cells, agonist activation read-out. Potency, µM (highest dose often 46.1 µM), most hits filed as activators. 970 compounds, 8% hits; further: nearly all actives have a fitted effect of over 75% in size
Of the large screens only hits and unclear results are named; the others gave an inactive call (follow-up assays come after a bar, where shown); ! = not active in a repeat. This is a sample that favours compounds with a hit; in the whole collection about 4.6% have one here. Unless noted, the call rests on the fitted dose curve; in most records, active means well fitted curve in the direction sought with a large enough effect; inconclusive means small, poorly fitted or top-dose-only effect, or another doubt; inactive means no such curve, though single readings can be large; an effect the other way counts as inactive or inconclusive.

Cc1ccc(N(Cc2ccccc2)C(=O)c2cc(S(=O)(=O)N3CCOCC3)ccc2F)cc1	none
Cc1cc(=O)[nH]c(SCC(=O)N2CCc3ccccc3C2)n1	none | TRHR enhancer-2 inconclusive | TRHR agonist-2 inactive
O=C(CCn1c(=O)sc2ccccc21)Nc1ccon1	TRHR enhancer-1 43 | TRHR enhancer-2 inactive | TRHR agonist-2 inactive
CCOc1ccc(CC2c3cc(OCC)c(OCC)cc3CCN2C(=O)c2cc(OC)c(OC)c(OC)c2)cc1OCC (stereo unspecified)	none
CN(CC(=O)Nc1ccc(Cl)cc1)C(=O)c1ccc(S(=O)(=O)Nc2ccccc2)cc1	none
CCN(CC)c1ccc(CN2CCC(C(=O)NCc3ccc(C)cc3)CC2)cc1	TRHR enhancer-1 45 | TRHR enhancer-2 inactive | TRHR agonist-2 inactive
O=C(OC1CCOC1=O)c1cc(-c2ccc(Br)cc2)nc2ccccc12 (stereo unspecified)	none
O=C1/C(=C/c2ccccc2)Nc2ccccc21	D1 agonist 50.0, TRHR agonist-1 49.9 | TRHR enhancer-2 inactive | TRHR agonist-2 16.4µM
CCOC(=O)C(Cc1cc(C(C)=O)ccc1OCC)C(=O)OCC	none
Cc1ccc2[nH]c(=O)c3cc(C(=O)NCCc4ccc(Cl)cc4)sc3c2c1	TRHR enhancer-1 57.2 | TRHR enhancer-2 inactive | TRHR agonist-2 inactive
O=C(NCCc1ccc(Cl)cc1)c1cc(-c2ccccn2)nc2ccccc12	TRHR enhancer-1 49.1 | TRHR enhancer-2 inactive | TRHR agonist-2 inactive
CCCn1c(SCC(=O)N2CCCCC2)nnc1-c1ccco1	TRHR enhancer-1 48.5 | TRHR enhancer-2 inactive | TRHR agonist-2 inactive
CCC(=O)N1CCc2cc(Br)cc(S(=O)(=O)CCC(=O)N3CCN(c4ccccc4F)CC3)c21	none
CN(C)N=Nc1ccc(-c2cn(Cc3ccccc3)cn2)cc1	none
CC(=O)Nc1ccc(Cl)c(C(N)=O)c1	none
COc1ccc(CNS(=O)(=O)c2ccc3c(c2)N(C(C)=O)CC(C)S3)cc1 (stereo unspecified)	none
O=C1c2ccccc2C(O)N1c1ccccc1 (stereo unspecified)	TRHR agonist-1 30.7 | TRHR enhancer-2 inactive | TRHR agonist-2 inactive
COc1ccc(CNC(=O)c2cc(C3CC3)nc3c2cnn3C(C)C)cc1	TRHR enhancer-1 42.8 | TRHR enhancer-2 inactive | TRHR agonist-2 inconclusive
COc1ccc(NC(=O)/C(C#N)=C/c2c(C)nn(-c3ccc(F)cc3)c2Cl)cc1Cl	none
O=C(Cc1ccccc1)NCC(=O)N1CCCCC1	TRHR enhancer-1 43 | TRHR enhancer-2 inactive | TRHR agonist-2 inactive
COc1ccc(C)cc1NC(=O)NCCC1=CCCCC1	TRHR enhancer-1 43.4 | TRHR enhancer-2 inactive | TRHR agonist-2 inactive
Cc1ccc(N(C)C(=O)C2CCN(S(=O)(=O)c3cn(C)cn3)CC2)cc1	none
O=C(N/N=C/c1c(O)n(-c2ccccc2Cl)c(=O)c2ccccc12)c1cccnc1	TRHR enhancer-1 40.4 | TRHR enhancer-2 inactive | TRHR agonist-2 inconclusive
CC(C)Nc1ncnc2c1cnn2-c1ccc(Cl)cc1	TRHR enhancer-1 55.4 | TRHR enhancer-2 inactive | TRHR agonist-2 inactive
O=C(OCc1ccc(Br)cc1)c1cccnc1Cl	none
CCc1cccc2sc(NC(=O)C3CC3)nc12	TRHR enhancer-1 42 | TRHR enhancer-2 inactive | TRHR agonist-2 inconclusive
Cc1ccc(CN(C(=O)COc2cccc([N+](=O)[O-])c2)c2ccccn2)o1	none
CC1(c2ccc(Cl)cc2)NC(=O)N(CC(=O)NCCC2=CCCCC2)C1=O (stereo unspecified)	TRHR enhancer-1 80.7 | TRHR enhancer-2 inactive | TRHR agonist-2 inactive
CNc1oc(-c2ccco2)nc1C#N	none
Cc1ccccc1NC(=O)CN1CCOCC1	TRHR enhancer-1 56 | TRHR enhancer-2 inactive | TRHR agonist-2 inactive
CCn1cc(C(=O)N2CCN(c3ccc([N+](=O)[O-])cc3)CC2)c(=O)c2ccc(C)nc21	TRHR enhancer-1 46 | TRHR enhancer-2 inactive | TRHR agonist-2 inactive
Cc1ccc(NC(=O)Cn2c(=O)n(Cc3ccco3)c(=O)c3oc4ccccc4c32)cc1C	none
Cc1ccc(S(=O)(=O)Nc2cc(-c3ccccc3)nn2C)cc1	none
Cc1ccc(C)c(N2CCN(C(=O)c3cc4c(=O)n(Cc5ccccc5)ccc4nc3C)CC2)c1	none
Cc1cccc(NC(=O)N2CCC(CN3CCCCCC3)CC2)c1C	none
COc1ccc(Cn2ncc3c4sc(C)cc4n(C)c3c2=O)cc1	none
CC(C)CCNC(=O)NC(=O)CSc1ccc(S(=O)(=O)N2CCOCC2)cn1	TRHR enhancer-1 63 | TRHR enhancer-2 inactive | TRHR agonist-2 inactive
NC(=O)CSc1nnc(-c2ccc(S(=O)(=O)N3CCCCC3)cc2)n1-c1ccccc1	TRHR enhancer-1 50 | TRHR enhancer-2 inconclusive | TRHR agonist-2 inactive
COc1ccc(C(CNC(=O)CCNS(=O)(=O)c2ccc(Br)cc2)N2CCCC2)cc1 (stereo unspecified)	D1 agonist 48, TRHR enhancer-1 48, D1 antagonist -63 | TRHR enhancer-2 inactive | TRHR agonist-2 inactive
Cc1c(C)n(Cc2ccc(F)cc2)c2ccc(C(=O)Nc3ccc(Cl)cc3)cc12	none
O=C(Cc1ccccc1)N1CCNCC1	TRHR enhancer-1 55 | TRHR enhancer-2 inactive | TRHR agonist-2 inactive
COc1ccccc1OCc1ccc(C(=O)NN)o1	none
CC1Cc2cc(/C(O)=C3/C(=O)C(=O)N(CCN4CCOCC4)C3c3ccc(N(C)C)cc3)ccc2O1 (stereo unspecified)	TRHR enhancer-1 41.9 | TRHR enhancer-2 inactive | TRHR agonist-2 inactive
O=C(C1COc2ccccc2O1)N(Cc1cccnc1)c1nc2ccc(F)cc2s1 (stereo unspecified)	none (no result: D1 antagonist)
COc1ccc(C(C[N+](=O)[O-])c2c(-c3ccccc3)cc3ccccn23)cc1 (stereo unspecified)	TRHR enhancer-1 54 | TRHR enhancer-2 inactive | TRHR agonist-2 inactive
COc1ccc(-c2cc(C(=O)Nc3cc(C)nn3-c3ccccc3)no2)cc1OC	TRHR enhancer-1 56.6! | TRHR enhancer-2 inactive | TRHR agonist-2 inactive
Cc1ccc(C(=O)OCC(=O)Nc2cc(S(=O)(=O)N3CCOCC3)ccc2C)cc1	none
O=c1[nH]c(SCc2cccc(Cl)c2)nc2c1CCC2	none
Cc1cc(C)cc(OCC(O)CN2CCN(Cc3ccc4c(c3)OCO4)CC2)c1 (stereo unspecified)	TRHR enhancer-1 44 | TRHR enhancer-2 inactive | TRHR agonist-2 inactive
CSCCCNC(=S)Nc1ccc(N2CCOCC2)cc1	TRHR enhancer-1 43.3 | TRHR enhancer-2 inactive | TRHR agonist-2 inactive
